# Source: PubChem BioAssay (NCATS)
# Inconclusive results are not listed. Where a call stands in place of a potency, no number is given. Values without a mark were called inactive. Activity calls are given as the source filed them. The call rests on the fitted dose curve; in most records, active means well fitted cell-killing curve with a large enough effect; inconclusive means small, poorly fitted or top-dose-only effect, or effect the other way; inactive means no such curve, though single readings can be large or run the other way.
# Tests used:
# [1] = Quantitative High-Throughput drug screen in 47 multiple myeloma cell lines against the NCATS MIPE library collection: LP1_DSMZ cell viability assay (AID 1918982); further: nearly all actives have a fitted effect of over 35% in size; further: potency means the concentration at half of the fitted maximal effect
# Outline: (§1)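 Plated at 500 cells per well, myeloma lines received MIPE 4.0 compounds by pin tool. Following 48 h culture at 37 °C, CellTiter-Glo luminescence gave viability relative to DMSO and media-only controls.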
# [2] = Quantitative High-Throughput drug screen in 47 multiple myeloma cell lines against the NCATS MIPE library collection: KMS28PE_JCRB cell viability assay (AID 1918983); further: nearly all actives have a fitted effect of over 35% in size; further: potency means the concentration at half of the fitted maximal effect
# Outline: as §1
# [3] = Quantitative High-Throughput drug screen in 47 multiple myeloma cell lines against the NCATS MIPE library collection: OPM1_PLB cell viability assay (AID 1918989); further: nearly all actives have a fitted effect of over 40% in size; further: potency means the concentration at half of the fitted maximal effect
# Outline: as §1
# [4] = Quantitative High-Throughput drug screen in 47 multiple myeloma cell lines against the NCATS MIPE library collection: XG1_PLB cell viability assay (AID 1919866); further: nearly all actives have a fitted effect of over 35% in size; further: potency means the concentration at half of the fitted maximal effect
# Outline: as §1
# [5] = Quantitative High-Throughput drug screen in 47 multiple myeloma cell lines against the NCATS MIPE library collection: PE2_PLB cell viability assay (AID 1919869); further: nearly all actives have a fitted effect of over 35% in size; further: potency means the concentration at half of the fitted maximal effect
# Outline: as §1
# [6] = Quantitative High-Throughput drug screen in 47 multiple myeloma cell lines against the NCATS MIPE library collection: KMS11_JCRBsus cell viability assay (AID 1919873); further: nearly all actives have a fitted effect of over 50% in size; further: potency means the concentration at half of the fitted maximal effect
# Outline: as §1
# [7] = Quantitative High-Throughput drug screen in 47 multiple myeloma cell lines against the NCATS MIPE library collection: KMS28BM_JCRB cell viability assay (AID 1919874); further: nearly all actives have a fitted effect of over 35% in size; further: potency means the concentration at half of the fitted maximal effect
# Outline: as §1
# [8] = Quantitative High-Throughput drug screen in 47 multiple myeloma cell lines against the NCATS MIPE library collection: KMS34_JCRB cell viability assay (AID 1918985); further: nearly all actives have a fitted effect of over 40% in size; further: potency means the concentration at half of the fitted maximal effect
# Outline: as §1
# [9] = Quantitative High-Throughput drug screen in 47 multiple myeloma cell lines against the NCATS MIPE library collection: OCIMY7_PLB cell viability assay (AID 1918987); further: nearly all actives have a fitted effect of over 65% in size; further: potency means the concentration at half of the fitted maximal effect
# Outline: as §1
# [10] = Quantitative High-Throughput drug screen in 47 multiple myeloma cell lines against the NCATS MIPE library collection: XG6_PLB cell viability assay (AID 1919865); further: nearly all actives have a fitted effect of over 40% in size; further: potency means the concentration at half of the fitted maximal effect
# Outline: as §1
# [11] = Quantitative High-Throughput drug screen in 47 multiple myeloma cell lines against the NCATS MIPE library collection: VP6_DJ cell viability assay (AID 1919867); further: nearly all actives have a fitted effect of over 40% in size; further: potency means the concentration at half of the fitted maximal effect
# Outline: as §1
# [12] = Quantitative High-Throughput drug screen in 47 multiple myeloma cell lines against the NCATS MIPE library collection: PCM6_Riken cell viability assay (AID 1919870); further: nearly all actives have a fitted effect of over 30% in size; further: potency means the concentration at half of the fitted maximal effect
# Outline: as §1
# [13] = Quantitative High-Throughput drug screen in 47 multiple myeloma cell lines against the NCATS MIPE library collection: OPM2_DSMZ cell viability assay (AID 1919872); further: nearly all actives have a fitted effect of over 30% in size; further: potency means the concentration at half of the fitted maximal effect
# Outline: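 Myeloma cells (500 per well) were exposed to MIPE 4.0 compounds by pin transfer and incubated 48 hours at 37C, 5% CO2. Viability was read as ATP by CellTiter-Glo luminescence, normalised to DMSO (100%) and media-only (0%) wells.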
# [14] = Quantitative High-Throughput drug screen in 47 multiple myeloma cell lines against the NCATS MIPE library collection: L363_DSMZ cell viability assay (AID 1918984); further: nearly all actives have a fitted effect of over 40% in size; further: potency means the concentration at half of the fitted maximal effect
# Outline: as §1
# [15] = Quantitative High-Throughput drug screen in 47 multiple myeloma cell lines against the NCATS MIPE library collection: OCIMY5_PLB cell viability assay (AID 1918988); further: nearly all actives have a fitted effect of over 65% in size; further: potency means the concentration at half of the fitted maximal effect
# Outline: as §1
# [16] = Quantitative High-Throughput drug screen in 47 multiple myeloma cell lines against the NCATS MIPE library collection: SKMM1_PLB cell viability assay (AID 1919863); details: SKMM1 myeloma viability, CellTiter-Glo ATP, 48 h; viability: hits give low values; further: nearly all actives have a fitted effect of over 35% in size; further: potency means the concentration at half of the fitted maximal effect; on viability: series mostly up to about 46 µM
# Outline: as §1
# [17] = Quantitative High-Throughput drug screen in 47 multiple myeloma cell lines against the NCATS MIPE library collection: U266_ATCC cell viability assay (AID 1919864); further: nearly all actives have a fitted effect of over 35% in size; further: potency means the concentration at half of the fitted maximal effect
# Outline: as §1
# [18] = Quantitative High-Throughput drug screen in 47 multiple myeloma cell lines against the NCATS MIPE library collection: RPMI8226_ATCC cell viability assay (AID 1919871); further: nearly all actives have a fitted effect of over 30% in size
# Outline: as §1
Compound,Potency [1],Potency [2],Potency [3],Potency [4],Potency [5],Potency [6],Potency [7],Potency [8],Potency [9],Potency [10],Potency [11],Potency [12],Potency [13],Potency [14],Potency [15],viability [16],Potency [17],Potency [16],Potency [18]
COc1cc2c(cc1OC)C1CC(=O)C(CC(C)C)CN1CC2 (stereo unspecified),inactive,inactive,inactive,inactive,inactive,inactive,inactive,–,–,–,–,–,–,–,–,–,–,–,–
Cc1ccc(C)c(OCCCC(C)(C)C(=O)O)c1,inactive,inactive,–,16.6 µM (active),–,inactive,inactive,inactive,18.7 µM (active),9.35 µM (active),7.43 µM (active),8.33 µM (active),inactive,–,–,–,–,–,–
CN(C)CCCC1(c2ccc(F)cc2)OCc2cc(C#N)ccc21 (stereo unspecified),inactive,–,–,–,inactive,–,–,inactive,11.8 µM (active),–,inactive,inactive,inactive,inactive,18.7 µM (active),106%,23.5 µM (active),–,–
Cc1cccc(C#Cc2ccccc2)n1,inactive,inactive,8.33 µM (active),14.8 µM (active),–,–,inactive,–,–,–,–,inactive,inactive,–,–,120%,inactive,–,–
Oc1ccc2ccccc2c1SSc1c(O)ccc2ccccc12,23.5 µM (active),–,8.33 µM (active),11.8 µM (active),7.43 µM (active),13.2 µM (active),23.5 µM (active),5.9 µM (active),4.69 µM (active),10.5 µM (active),16.6 µM (active),13.2 µM (active),20.9 µM (active),13.2 µM (active),14.8 µM (active),–,20.9 µM (active),18.7 µM (active),–
Cc1nc2n(c(=O)c1CCN1CCC(c3noc4cc(F)ccc34)CC1)CCCC2,inactive,inactive,–,inactive,inactive,inactive,inactive,inactive,–,inactive,7.43 µM (active),inactive,inactive,–,–,134%,–,–,inactive
O=C(O)c1cccc(-c2noc(-c3ccccc3F)n2)c1,inactive,14.8 µM (active),–,inactive,inactive,inactive,inactive,inactive,–,inactive,–,inactive,inactive,–,9.35 µM (active),–,18.7 µM (active),–,inactive
NC(=NCc1ccccc1)NC(=O)c1nc(Cl)c(N)nc1N,inactive,–,16.6 µM (active),2.64 µM (active),9.35 µM (active),inactive,inactive,inactive,8.33 µM (active),–,7.43 µM (active),4.69 µM (active),inactive,23.5 µM (active),inactive,140%,1.48 µM (active),–,–
Cc1cc2cc3c(C)cc(=O)oc3c(C)c2o1,inactive,–,–,18.7 µM (active),20.9 µM (active),–,inactive,inactive,26.4 µM (active),6.62 µM (active),23.5 µM (active),20.9 µM (active),inactive,23.5 µM (active),8.33 µM (active),–,11.8 µM (active),–,–
CC(=O)O[C@H]1C(=O)[C@@]2(C)C([C@H](OC(=O)c3ccccc3)[C@]3(O)C[C@H](OC(=O)[C@H](O)[C@@H](NC(=O)c4ccccc4)c4ccccc4)C(C)=C1C3(C)C)[C@]1(OC(C)=O)CO[C@@H]1C[C@@H]2O (stereo partly specified),inactive,inactive,–,inactive,inactive,inactive,–,–,–,–,inactive,inactive,–,–,inactive,–,inactive,–,–
CC(C)c1nc(CN(C)C(=O)N[C@H](C(=O)N[C@@H](Cc2ccccc2)C[C@H](O)[C@H](Cc2ccccc2)NC(=O)OCc2cncs2)C(C)C)cs1,16.6 µM (active),–,inactive,inactive,–,–,–,16.6 µM (active),20.9 µM (active),inactive,–,inactive,20.9 µM (active),inactive,–,–,–,–,–
COc1ccc(C2(C#N)CCC(C(=O)O)CC2)cc1OC1CCCC1 (stereo unspecified),inactive,inactive,7.43 µM (active),–,inactive,inactive,inactive,inactive,–,–,16.6 µM (active),16.6 µM (active),inactive,–,–,137%,inactive,–,–
O=C(NCCO[N+](=O)[O-])c1cccnc1,inactive,inactive,inactive,inactive,inactive,–,inactive,inactive,–,inactive,inactive,inactive,inactive,–,inactive,–,–,–,–
O=C(O)c1cn(-c2ccc(F)cc2)c2cc(N3CCNCC3)c(F)cc2c1=O,inactive,inactive,–,inactive,inactive,inactive,inactive,–,inactive,–,–,inactive,inactive,–,–,–,–,–,–
C=CCc1cc(OC)c(O)c(C(=O)NCCO)c1,inactive,inactive,–,inactive,inactive,inactive,inactive,inactive,–,inactive,–,–,inactive,–,inactive,–,inactive,–,–
O=C(O)c1cc(=O)c2c(OCC(O)COc3cccc4oc(C(=O)O)cc(=O)c34)cccc2o1,inactive,inactive,–,inactive,inactive,inactive,inactive,–,inactive,inactive,5.26 µM (active),inactive,inactive,–,–,125%,–,–,–
C[C@@H](c1ncncc1F)[C@](O)(Cn1cncn1)c1ccc(F)cc1F,inactive,inactive,–,–,inactive,inactive,–,inactive,–,5.26 µM (active),–,1.66 µM (active),inactive,–,inactive,–,–,–,–
